Screening results (PubChem BioAssay)
ERp5 inh: ERp5 (human) disulfide isomerase inhibition. AID 651711. ERp5 insulin aggregation, absorbance 650 nm, 90 min. 0.05% of 350,000 active. inhibition, % at 9.99 µM;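 active = mean replicate inhibition above about 25%, with every replicate also reaching it, limit read from the data, passing the limit was not always enough; inconclusive = only one of those two criteria met; inactive = neither criterion met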
AF4-AF9 inh: MLL-AF4/AF9 protein interaction inhibition; P42568; AlphaScreen, biotin-AF4 peptide binding to FLAG-AF9; inhibition, % at 10 µM; 0.47% of 350,000 active;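 active = every replicate reaching a set inhibition limit, whatever the replicate mean, cut at about 25% in these data; inconclusive = mean inhibition reaches that limit but some replicates miss it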
Target sequence (P42568 whole entry, looked up): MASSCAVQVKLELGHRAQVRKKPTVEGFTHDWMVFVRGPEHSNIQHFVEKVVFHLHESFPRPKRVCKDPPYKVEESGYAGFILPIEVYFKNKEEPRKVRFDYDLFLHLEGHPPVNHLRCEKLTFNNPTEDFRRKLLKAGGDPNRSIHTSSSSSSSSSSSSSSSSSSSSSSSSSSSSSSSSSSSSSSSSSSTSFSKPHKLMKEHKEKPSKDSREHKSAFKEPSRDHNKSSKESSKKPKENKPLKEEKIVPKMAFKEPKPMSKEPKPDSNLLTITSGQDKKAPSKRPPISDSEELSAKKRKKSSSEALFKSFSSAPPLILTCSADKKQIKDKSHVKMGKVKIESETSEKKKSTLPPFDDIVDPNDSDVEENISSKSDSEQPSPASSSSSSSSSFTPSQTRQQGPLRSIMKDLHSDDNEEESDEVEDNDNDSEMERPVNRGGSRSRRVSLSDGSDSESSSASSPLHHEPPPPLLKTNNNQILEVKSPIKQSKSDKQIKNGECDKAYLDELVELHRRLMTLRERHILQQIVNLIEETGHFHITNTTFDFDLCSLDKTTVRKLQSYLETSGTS
PDI inh: PDI (human) enzyme inhibition | inhibition, % at 10 µM | AID 588391 | P07237 | 0.052% of 350,000 active | PDI insulin aggregation turbidity, A650, 90 min;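 active = mean inhibition across replicates of 30% or more, whatever share of single replicates reach that level; inconclusive = mean inhibition below 30% while every single replicate reaches 30%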
DENV2 CPE: protects cells from dengue virus 2 cytopathic effect; DENV2-infected cells, cytopathic effect rescue, plate reader; CPE inhibition, % at 9.99 µM; AID 651640; 1.7% of 350,000 active; in the data active = CPE inhibition above about 20%, passing the limit was not always enough; inconclusive = no clear call, values can overlap the other calls; tested in BHK-21 cells
ERAP1 inh: ERAP1 (human) enzyme inhibition; Q9NZ08; recombinant ERAP1, Leu-AMC fluorescence, 60 min; inhibition, % at 10.7 µM; 0.15% of 340,000 active; AID 652197;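 active = mean replicate inhibition of at least 30%, or all replicates individually reaching that 30% level; inactive = mean below 30% and not every replicate reaching it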
A number is an active result; n = inactive; u = inconclusive; x = no result given; ! = a repeat was not active. Rows were chosen to be rich in hits. Some 1.8% of all compounds tested hit in one or more screens of this group.

SMILES | ERp5 inh | AF4-AF9 inh | PDI inh | DENV2 CPE | ERAP1 inh
O=C(NCc1ccccc1)C1=C[C@@H](C2CC2)C[C@@H](OCc2ccc(CO)cc2)O1 | n | n | n | 26! | n
Cc1ccc(C(=O)c2c3ccc([N+](=O)[O-])cc3[n+]([O-])n2CCCC(N)=O)cc1 | n | x | n | 70 | n
CC1(C)CC(=O)C2=C(C1)NC(=O)NC2c1ccc(Cl)cc1 (configuration not stated) | n | n | n | 23 | n
C[C@@H]1CCCCO[C@H](CN(C)Cc2ccncc2)[C@@H](C)CN([C@@H](C)CO)C(=O)c2cc(NC(=O)NC3CCCCC3)ccc2O1 | n | n | x | 75 | n
O=C1c2ccccc2NC(c2ccc(-c3ccccc3F)o2)N1O (configuration not stated) | n | n | n | 25 | n
N#C[C@@H]1[C@H](c2ccccc2C2=CCCCC2)[C@H](CO)N1C(=O)CN1CCOCC1 | n | n | x | n | n
CC(C)CC#Cc1cnc2c(c1)C(=O)N([C@H](C)CO)C[C@H](C)[C@H](CN(C)Cc1ccccc1)O2 | n | n | x | 23.3 | n
Cc1ccc(/C=N/NC(=O)CNC(=O)COc2ccccc2)cc1 | n | n | n | n | n
CCC(=O)N(C)C[C@@H]1Oc2ncc(-c3ccc(C)cc3)cc2C(=O)N([C@@H](C)CO)C[C@H]1C | n | n | x | 22 | n
CCOc1ccc(CCNC(=O)CN2C(=O)NC3(CCCCCC3)C2=O)cc1OCC | n | n | n | n | n
Cc1cccc(C(=O)O)c1O | n | n | x | 67.5 | n
O=C(N[C@H]1CC[C@@H](CC(=O)N2CCCCC2)O[C@@H]1CO)c1ccccn1 | n | n | x | n | n
COc1ccc(C#Cc2ccc([C@@H]3[C@@H](CO)N4CCCCN(Cc5ccccc5F)C[C@@H]34)cc2)cc1 | n | n | x | n | n
O=C(c1ccccc1F)N1C[C@@H]2[C@H](c3ccccc31)[C@H](CO)N2C(=O)c1ccncc1 | n | n | x | n | n
C[C@H]1CN([C@@H](C)CO)C(=O)Cc2cc(NS(=O)(=O)c3cn(C)cn3)ccc2O[C@@H]1CN(C)Cc1ccc(C(=O)Nc2ccccc2N)cc1 | n | n | x | 21 | n
Fc1ccccc1-c1nc(-c2ccc(-c3nn[nH]n3)cc2)no1 | n | n | n | 20 | n
O=C(O)C[C@H]1C[C@@H]2c3cc(NC(=O)c4cccnc4)ccc3O[C@@H]2[C@H](CO)O1 | n | n | x | n | n
COc1ccc(NC(=O)N(C)C[C@H]2Oc3c(NC(=O)Nc4ccccc4)cccc3C(=O)N([C@@H](C)CO)C[C@H]2C)cc1 | n | n | x | n | n
O=c1ccn(C2CC(O)C(COC(c3ccccc3)(c3ccccc3)c3ccccc3)O2)c(=O)[nH]1 (configuration not stated) | n | n | x | 47 | n
Cc1ccc(-c2cnc3c(c2)C(=O)N([C@@H](C)CO)C[C@@H](C)[C@H](CN(C)Cc2ccccc2C(=O)O)O3)cc1 | n | n | x | n | n
CCCCC[C@H](C)N1C[C@@H](COCc2ccccc2)Oc2cc(N3CC[C@H](N(C)C)C3)ccc2S1(=O)=O | n | n | x | 61 | n
COc1ccc2c3c([nH]c2c1)[C@@H](CO)N(C(=O)CN1CCOCC1)CC31CCN(CC2CCCC2)CC1 | n | n | x | n | n
c1ccc(C[C@H]2CNCCN2CCCCC2CCCCC2)cc1 | n | n | n | n | x
CC(=O)Nc1ccc2c(c1)C(=O)N(C)[C@@H]1CC[C@@H](CC(=O)N3CCc4ccccc4C3)O[C@H]1CO2 | x | x | x | n | x
CO[C@H]1CN(C)C(=O)c2ccc(NC(=O)NC(C)C)cc2OC[C@H](C)N(CCC(F)(F)F)C[C@H]1C | n | n | x | 54.6 | n
SMILES | ERp5 inh | AF4-AF9 inh | PDI inh | DENV2 CPE | ERAP1 inh
N#C[C@@H]1[C@H](c2ccccc2C2=CCCC2)[C@H](CO)N1C(=O)NC1CCCC1 | n | n | x | n | n
C[C@H](CO)N1C[C@H](C)[C@H](CN(C)C)Oc2cc(C#CC3(O)CCCC3)ccc2S1(=O)=O | n | n | x | 26 | n
CC(C)NC(=O)N(C)C[C@@H]1Oc2ccc(NC(=O)Cc3ccccc3)cc2C(=O)N([C@@H](C)CO)C[C@@H]1C | n | n | x | n | n
O=C(Nc1ccccc1F)N1CCCCN2[C@H](CO)[C@@H](c3ccc(C#Cc4ccccc4)cc3)[C@@H]2C1 | n | n | x | 21 | n
COc1ccc(NC(=O)Nc2cccc3c2O[C@@H](CN(C)C(=O)Nc2ccccc2)[C@H](C)CN([C@H](C)CO)C3=O)cc1 | n | n | x | 36 | n
O=C(c1ccncc1)N1CC2(C1)[C@@H](c1ccccc1)[C@@H](CO)N2C(=O)c1ccncc1 | u | n | x | n | n
COCCN(C(=S)Nc1cccc(C)c1)C(C)c1cccs1 (configuration not stated) | n | n | n | 30 | n
CN1C(=O)c2cc(NC(=O)c3ccno3)ccc2OC[C@H]2O[C@@H](CC(=O)NC3Cc4ccccc4C3)CC[C@@H]21 | n | n | x | 53.4 | n
N#C[C@H]1[C@@H](c2ccccc2C2=CCCCC2)[C@H](CO)N1C(=O)CN1CCOCC1 | n | n | x | 43 | n
CCC[C@@H](CN1CCC[C@H]1CN1C(N)=NC[C@H]1CC(C)C)N1C[C@@H]([C@H](C)CC)N(CCc2ccc(Cl)c(Cl)c2)C1=N | n | 25.4 | n | n | n
CCCCC[C@@H](C)N1C[C@@H](COCc2ccccc2)Oc2cc(N3CC[C@H](N(C)C)C3)ccc2S1(=O)=O | n | n | x | n | x
CN(C)c1ccc(NC(=O)CN2CCC(NC(=O)C3CCCCC3)CC2)cc1 | n | 51 | n | n | n
C[C@@H]1CN([C@@H](C)CO)S(=O)(=O)c2ccc(C#C[C@@H](C)O)cc2O[C@@H]1CN(C)C(=O)C1CCC1 | n | n | x | n | n
COC(=O)c1c(CC[C@@H](CO)NC(=O)N[C@H](Cc2ccccc2)Cn2cc(-c3ccccn3)nn2)oc(C(C)=O)c1C(=O)OC | n | n | x | 31 | n
CCC(C)[C@H]1CNC(=S)N1CCc1cc(C(F)(F)F)cc(C(F)(F)F)c1 (some centres not stated) | n | n | n | 81 | n
COc1ccc(-c2cc(=O)c3c(OC)c(OC)c(OC)c(OC)c3o2)cc1OC | n | n | n | n | n
C[C@H](CO)N1C[C@H](C)[C@H](CN(C)Cc2ccc3c(c2)OCO3)Oc2ccc(NC(=O)Nc3ccc(C(F)(F)F)cc3)cc2CC1=O | n | n | x | 53.7 | n
COc1ccc(NC(=O)N(C)C[C@@H]2OCCCC[C@@H](C)Oc3ccc(NC(=O)c4ccncc4)cc3C(=O)N([C@@H](C)CO)C[C@H]2C)cc1 | x | x | x | 41 | x
CCCCCN(C(=O)CCc1cn(CCCCC)c2ccccc12)c1ccc(N(C)c2ccccn2)cc1 | n | x | x | n | n
